Screens: PubChem, National Center for Advancing Translational Sciences (NCATS)
ClpP mod: qHTS Assay for Activators of ClpP | purified B. subtilis ClpP, FRET peptide cleavage, 20 min | ATP-dependent Clp protease proteolytic subunit (Bacillus subtilis (strain 168)), P80244 | 1.9% of 340,000 active | AID 651965, 2013 | Potency, µM (highest dose often 57.5 µM), without a hit: at the top dose activity change, negative = active; active = well fitted falling curve with a large enough effect; inconclusive = small, poorly fitted or top-dose-only effect; inactive = no such curve, though single readings can be large or run the other way; also: potency is read from the fitted curve at half-maximal effect; the source files actives as falling curves though it sought activators and does not explain the sign; nearly all actives have a fitted effect of over 65% in size
Target sequence (P80244 whole entry, looked up): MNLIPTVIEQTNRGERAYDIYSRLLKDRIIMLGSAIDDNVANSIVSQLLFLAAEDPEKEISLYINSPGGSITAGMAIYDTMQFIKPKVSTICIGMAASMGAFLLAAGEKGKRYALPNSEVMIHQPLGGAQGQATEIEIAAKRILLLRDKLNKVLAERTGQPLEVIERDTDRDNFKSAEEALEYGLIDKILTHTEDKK
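FRET quenching reversal measured ClpP activation: 10 microg/mL B. subtilis ClpP at pH 8 with the FRET-FV decapeptide, read at 430 nm after 320 nm excitation. The 20-min minus 0-min signal was scaled between DMSO/no-enzyme wells and ADEP (5.8 microM final).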
miR-21 reporter: qHTS Assay for Modulators of miRNAs and/orActivators of miR-21; HeLa miR-21 FLuc reporter, luciferase, 48 h; Potency, µM (doses to about 38.3 µM), without a hit: at the top dose activity change, positive = activation, usual class: activators; 340,000 tested, under 10 active; AID 2288, 2010;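 also: % of control where 0% means no effect; miR-21 action dims this reporter so a rising signal means less miR-21 action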
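HeLa cells stably expressing CMV-driven firefly luciferase with a downstream miR-21 binding sequence, endogenously expressing miR-21, were treated with titrations (up to about 40uM final) for 48 hours at 37 degree Celsius. Luciferase luminescence was read after lysis.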
A549 tox: Nrf2 qHTS screen for inhibitors: counterscreen for cytotoxicity | Potency, µM (series often up to 46 µM), inactives show at the highest dose activity change, negative = cytotoxicity, actives largely listed as inhibitors | AID 504648, 2011 | 0.16% of 390,000 active | A549 ARE-Fluc cells, CellTiter-Fluor viability, 18-24 h; also: potency is read from the fitted curve at half-maximal effect; % is scaled to controls: 0 for no effect and ±100 for the full control effect
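A549 ARE-Fluc cells in 5% FBS OPTI-MEM, 5000 cells/well, rested 2 h then exposed to compounds in concentration-response for 18-24 h at 37 °C. Viability by CellTiter-Fluor fluorescence (Ex 405/Em 525) after 30 min; luciferase luminescence (BugLite, 15 min, RT) read afterwards.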
Nrf2 block: Nrf2 qHTS screen for inhibitors. A549 ARE-Fluc reporter, luciferase luminescence, 18-24 h. Potency, µM (highest dose often 46 µM), for the others: at the top dose activity change, negative = inhibition, most hits filed as inhibitors. 2.1% of 360,000 active. AID 504444, 2011; also: potency is read from the fitted curve at half-maximal effect; % is scaled to controls: 0 for no effect and ±100 for the full control effect; nearly all actives have a fitted effect of over 60% in size
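Concentration-response testing used A549 ARE_Fluc cells at 5000 cells/well. Following an 18-24 h compound incubation, viability was read by fluorescence (Ex 405/Em 525) and luciferase output by luminescence.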
Nrf2 activator: qHTS of Nrf2 Activators; AREc32 ARE-luciferase reporter (MCF7-derived line), luminescence, 24 h; Potency, µM (top dose mostly 46.1 µM), for inactives: at the highest dose activation, usual class: activators; 0.31% of 410,000 active; AID 624171, 2012; also: potency is read from the fitted curve at half-maximal effect; % of control where 0% means no effect; nearly all actives have a fitted effect of over 65% in size
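Each well held 1000 AREc32 cells, which were incubated with compound for 24 hr at 37 deg C after overnight attachment, and ARE reporter activity was quantified by firefly luciferase luminescence.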
TCR activator: Activators of T cell receptors: qHTS campaign. Potency, µM (highest dose often 9.22 µM), for inactives: top-dose activation of IL-2 secretion, actives largely listed as activators. AID 504894, 2011. 330,000 tested, under 10 active. primary human leukocytes, anti-CD3, IL-2 HTRF, 48 h; also: % of control where 0% means no effect
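Primary human leukocytes incubated 48 hr with anti-CD3 beads plus compound, without co-stimulation. Secreted IL-2 measured by HTRF (europium cryptate/d2 anti-IL-2 pair, 320 nm excitation, 665 nm emission).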
* hit, by the source's call; ? = inconclusive; . = no result given; [ ] = dose if it differs, or a comment. Sampled rows, rich in hits. Any-hit rate of the full collection: about 3.7%. Unless noted, calls follow the shape of the dose curve; as a rule, active = well fitted curve in the direction sought with a large enough effect; inconclusive = small, poorly fitted or top-dose-only effect, or another doubt; inactive = no such curve, though single readings can be large; an effect the other way counts as inactive or inconclusive.

SMILES | ClpP mod | miR-21 reporter | A549 tox | Nrf2 block | Nrf2 activator | TCR activator
Cc1ccccc1N(CC(=O)NC1CCCCC1)C(=O)CCCC(=O)Nc1ccccn1 | . | 2.2% | -7.0% | -11.9% | -0.1% | 8.5%
CCN(C(=O)CSc1nnc(-c2ccc(F)cc2)n1C)C1CCS(=O)(=O)C1 (configuration not stated) | . | . | -2.6% | -5.9% | -1.0% | -3.7%
CCN(CC(=O)Nc1ccc(OC)cc1)C(=O)c1oc2c(Cl)cccc2c1C | . | . | 0.2% | -13.2% | 4.2% | -0.5%
COc1cc(-c2nn3c(-c4cc(-c5ccccc5)n[nH]4)nnc3s2)cc(OC)c1OC | ? | . | ? | 20.6µM* | . | .
CC(C)(C)OC(=O)CNC(=O)c1nc[nH]c1C(=O)NCc1ccc(CNC(=O)OC(C)(C)C)cc1 | 0.6% | 21.9% | 1.9% | -28.7% | 3.9% | 1.4%
Cn1cccc1/C=C1\Cc2ccccc2C1=O | 1.6% | -56.4% | -3.6% | 21.9% | 11.2µM* | -1.5%
Fc1cccc(Cc2c(-c3ccccc3)nc3c(Cl)cc(C(F)(F)F)cn23)c1 | -14.7% | . | . | . | 0.4% | .
COc1ccc(NS(=O)(=O)c2ccc3oc(SC(C)C(N)=O)nc3c2)cc1 (configuration not stated) | 31.6µM* | 3.0% | -3.4% | 23.1µM* | 2.9% | 0.6%
O=C(Nc1ccccc1)c1cccc(NC(=O)c2ccco2)c1 | . | . | -6.7% | ? | 20.1% | -2.8%
COC(=O)Cn1c(=NC(=O)c2ccc(OC)c(OC)c2)sc2cc(OC)ccc21 | ? | -6.8% | -0.3% | -1.1% | 3.6% | -14.1%[46.1 µM]
Cc1cccc(N=C2NN=C(c3c(C)[nH]c4ccccc34)CS2)c1 | 17.8µM* | ? | ? | ? | 2.7% | -2.2%[46.1 µM]
Cc1ccc2occ(CC(=O)Nc3ccc(S(=O)(=O)N4CCC(C)CC4)cc3)c2c1 | -3.0% | 21.4% | -12.5% | 25.9µM* | -0.4% | .
CCc1cc(CNC(=O)c2ccc3nc(Cc4ccc(OC)c(OC)c4)oc3c2)on1 | -4.4% | 19.8% | -8.7% | 20.6µM* | 2.2% | -2.4%
CC(OC(=O)c1ccc2ncsc2c1)C(=O)Nc1cccc(Cl)c1 (configuration not stated) | -1.3% | . | 8.7% | ? | 0.0% | .
Cc1ccc(Cl)cc1NC(=O)c1ccc(NC(=O)N2CCSc3ncccc32)cc1 | 31.6µM* | -28.9% | 3.4% | ? | 4.2% | .
CN(C1CCCCC1)S(=O)(=O)c1ccc(NC(=O)Cn2nc(-c3ccc(F)cc3)ccc2=O)cc1 | -23.7% | 0.3% | -5.1% | -10.0% | -0.8% | 2.7%[46.1 µM]
O=C1C=C(N2CCCCC2)c2ccccc2C1=O | 0.0% | . | 18.4µM* | 9.2µM* | -2.9% | 2.0%
CCCn1nnc(NCc2ccc(OCc3cccs3)c(OC)c2)n1 | -1.2% | -2.4% | . | 8.2µM* | -0.4% | 1.5%
CCOC(=O)c1cccc(NC(=O)c2ccc(N(C)C)cc2)c1 | -3.1% | -7.8% | -6.2% | 16.4µM* | -1.1% | -8.5%[46.1 µM]
C[C@@H]1CN([C@H](C)CO)C(=O)c2cc(NC(=O)Nc3ccc(C(F)(F)F)cc3)ccc2O[C@H]1CN(C)S(=O)(=O)c1ccccc1 | -2.3% | . | ? | 16.4µM* | 0.3% | -4.1%
CC1=C(C(=O)Nc2ccc(C)cc2Cl)C2(CCCCC2)OC1=O | -2.0% | -1.4% | ? | 18.9% | 9.4% | .
COc1ccc(-c2nc3ccccc3o2)cc1NC(=O)c1ccc(-c2ccc(Br)cc2)o1 | -19.4% | 0.7% | -7.4% | 8.9% | 0.4% | .
COc1ccc(OC)c(C2C(C(=O)Nc3nc4ccccc4s3)=C(C)NC3=C2C(=O)CCC3)c1 (configuration not stated) | 28.2µM* | -2.3% | -13.1% | -27.7% | 13.5% | 0.5%
